Results as given in PubChem BioAssay.
Calls of active or inactive are those of the source. Unless noted, no rule for the calls is given here.

Columns and labels:
[1] = resazurin metabolic signal in HepG2 cells – cell-based, resazurin fluorescence, 24 h, PK04 Diversity Set, profiling panel (AID 1172); conditions: HepG2 viability, higher = more signal
[2] = budding yeast growth changes without added modifier – OD600, strain BY4716, 24 h, basal condition, primary screen (AID 1173); conditions: S. cerevisiae BY4716 growth, OD600, 24 h; higher = more signal, called active from +8 up or from −8 down
[3] = viability profiling in MM1S myeloma cells – cell-based, resazurin fluorescence, basal, 24 h, PK04 Diversity Set, profiling panel (AID 1174); conditions: higher = more signal, called active from +8 up or from −8 down;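 also: MM1S multiple myeloma cell line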
[4] = target: Dihydroorotate dehydrogenase (quinone), mitochondrial (Plasmodium falciparum (isolate 3D7)) (UniProt Q08210); test: inhibition of P. falciparum DHODH – biochemical, C-terminal His tag, absorbance 600 nm, primary screen (AID 1175); conditions: PfDHODH enzyme, DCIP absorbance 600 nm; higher = more signal, called active from +8 up or from −8 down;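 also: recombinant parasite enzyme with a five histidine tag at its C terminus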
[5] = inhibition of PAO1 biofilm formation – strain PAO1, LB-PBS medium, absorbance 600 nm, primary screen (AID 1176); conditions: P. aeruginosa PAO1 growth/biofilm, A600, 12 h; higher = more signal
[6] = growth modulation of vineyard yeast isolate – strain RM11-1a, OD600, basal, 24 h, primary screen (AID 1177);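 also: cultures grown under basal conditions with no added stressor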; conditions: S. cerevisiae RM11-1a growth, OD600, 24 h; higher = more signal, called active from +8 up or from −8 down
[7] = growth of efflux-deficient E. coli DRC39 – strain DRC39, OD650, 24 h, E. coli filamentation inducers, primary screen (AID 1178);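 also: growth measured as culture turbidity by optical density at 650 nm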; conditions: E. coli DRC39 acrAB, higher = more signal, called active from +8 up or from −8 down
[8] = growth of efflux-deficient E. coli DRC39 – strain DRC39, OD650, 48 h, E. coli filamentation inducers, primary screen (AID 1179);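 also: screen aims at cell division blockers that make cells filament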; conditions: E. coli DRC39 delta-acrAB growth, higher = more signal, called active from +8 up or from −8 down
[9] = viability profiling in RPMI8226 myeloma cells – cell-based, resazurin fluorescence, basal, 24 h, PK04 Diversity Set, profiling panel (AID 1180); conditions: higher = more signal;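 also: RPMI8826 multiple myeloma cell line at 5000 cells per well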
[10] = target: E3 ubiquitin-protein ligase XIAP (Homo sapiens) (UniProt P98170); test: small molecules binding XIAP protein – biophysical, small-molecule microarray, fluorescence 635 nm, primary screen (AID 1181); conditions: higher = more signal;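 also: score merges 667 nm emission and signal to noise over triplicate slides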
[11] = system: XIP peptide (Xip251-270) binding; test: XIP fragment 251-270 binding compounds – biochemical, small-molecule microarray, fluorescence 635/667 nm, 0.1 µg/mL protein, primary screen (AID 1182); conditions: fluorescent protein binding, 635 nm, higher = more signal, called active from +8 up or from −8 down
[12] = system: XIP peptide (Xip251-270); test: compounds binding XIP fragment 251-270 – biochemical, small-molecule microarray, fluorescence 635/667 nm, 0.5 µg/mL protein, primary screen (AID 1183); conditions: fluorescence 635 nm, higher = more signal
[13] = blood-stage malaria parasite viability loss – strain 3D7, DAPI fluorescence, 100 nL, primary screen (AID 1184);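 also: parasites grown inside human red blood cells in medium with human serum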; conditions: P. falciparum 3D7 growth, 3 d, higher = more signal
[14] = target: Homeobox protein Hox-A13 (Mus musculus) (UniProt Q62424); test: disruptors of Hoxa13 oligonucleotide interaction – biochemical, fluorescence polarization, labeled oligonucleotide, primary screen (AID 1185); conditions: Hoxa13:DNA binding, 15 min, higher = more signal, called active from +8 up or from −8 down
[15] = blockers of DNA damage checkpoint Chk1 activation – imaging, HeLa, hydroxyurea, phospho-Chk1 antibody, percent positive cells, primary screen (AID 1186); conditions: hydroxyurea-induced phospho-Chk1 immunofluorescence imaging, higher = more signal
[16] = blockers of DNA damage checkpoint Chk1 activation – imaging, HeLa, hydroxyurea, phospho-Chk1 nuclear intensity, primary screen (AID 1187); conditions: hydroxyurea-induced phospho-Chk1 immunofluorescence imaging, higher = more signal

Sequence of E3 ubiquitin-protein ligase XIAP (Homo sapiens) (P98170 whole entry, looked up, the tested form may be a part): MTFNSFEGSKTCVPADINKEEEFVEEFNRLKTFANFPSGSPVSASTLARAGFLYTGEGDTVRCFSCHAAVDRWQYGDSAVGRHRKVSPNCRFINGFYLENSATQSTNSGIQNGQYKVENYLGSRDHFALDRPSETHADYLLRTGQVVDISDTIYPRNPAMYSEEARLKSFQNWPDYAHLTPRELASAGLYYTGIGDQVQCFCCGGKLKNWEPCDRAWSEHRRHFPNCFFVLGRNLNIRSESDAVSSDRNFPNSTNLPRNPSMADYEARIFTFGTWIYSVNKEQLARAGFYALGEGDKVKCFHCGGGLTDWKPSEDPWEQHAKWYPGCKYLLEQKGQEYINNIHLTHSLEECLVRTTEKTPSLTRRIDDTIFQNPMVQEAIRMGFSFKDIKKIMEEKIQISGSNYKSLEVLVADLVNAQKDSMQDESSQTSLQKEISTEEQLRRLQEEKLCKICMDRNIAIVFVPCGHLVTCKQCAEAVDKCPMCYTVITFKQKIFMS
Sequence of Homeobox protein Hox-A13 (Mus musculus) (Q62424 whole entry, looked up): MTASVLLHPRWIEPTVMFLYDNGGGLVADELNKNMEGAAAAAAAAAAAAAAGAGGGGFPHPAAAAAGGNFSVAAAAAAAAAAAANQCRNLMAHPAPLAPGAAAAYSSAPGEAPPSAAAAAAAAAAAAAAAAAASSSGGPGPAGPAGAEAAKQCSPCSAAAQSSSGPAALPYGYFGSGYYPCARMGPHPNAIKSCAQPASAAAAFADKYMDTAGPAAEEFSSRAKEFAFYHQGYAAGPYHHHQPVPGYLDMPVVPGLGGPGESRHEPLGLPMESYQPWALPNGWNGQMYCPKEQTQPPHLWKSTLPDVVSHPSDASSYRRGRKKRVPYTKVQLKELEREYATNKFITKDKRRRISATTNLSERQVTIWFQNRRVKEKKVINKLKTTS
Sequence of Dihydroorotate dehydrogenase (quinone), mitochondrial (Plasmodium falciparum (isolate 3D7)) (Q08210 whole entry, looked up): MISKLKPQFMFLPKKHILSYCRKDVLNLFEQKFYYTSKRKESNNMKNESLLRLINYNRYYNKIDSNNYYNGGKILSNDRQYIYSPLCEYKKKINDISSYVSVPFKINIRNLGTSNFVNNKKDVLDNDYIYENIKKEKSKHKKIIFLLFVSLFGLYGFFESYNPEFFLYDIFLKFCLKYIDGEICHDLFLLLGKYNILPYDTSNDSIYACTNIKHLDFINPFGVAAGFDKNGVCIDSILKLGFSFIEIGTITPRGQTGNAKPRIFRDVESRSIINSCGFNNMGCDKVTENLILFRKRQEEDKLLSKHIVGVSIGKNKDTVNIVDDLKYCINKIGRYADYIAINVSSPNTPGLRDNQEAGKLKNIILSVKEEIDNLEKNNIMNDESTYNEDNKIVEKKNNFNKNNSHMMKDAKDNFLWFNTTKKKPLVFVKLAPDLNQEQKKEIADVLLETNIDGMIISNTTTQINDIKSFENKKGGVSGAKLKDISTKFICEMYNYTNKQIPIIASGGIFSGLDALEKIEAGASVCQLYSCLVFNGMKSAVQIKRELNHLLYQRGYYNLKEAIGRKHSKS

Compound | z-score [1] | z-score [2] | z-score [3] | composite z-score [4] | z-score [5] | z-score [6] | z-score [7] | z-score [8] | z-score [9] | composite z-score [10] | composite z-score [11] | composite z-score [12] | z-score [13] | z-score [14] | z-score [15] | z-score [16]
COc1cc(NN2C(C(O)c3ccc(I)cc3)C=CC3C(=O)N(C)C(=O)C32)cc(OC)c1OC (stereo not drawn) | -1.7 | 0.643 (inactive) | -0.297 (inactive) | -0.698 (inactive) | 1.08 (inactive) | -0.377 (inactive) | 0.168 (inactive) | -0.413 (inactive) | -0.786 | 0.346 | 1.42 (inactive) | -0.064 | -0.336 | -1.63 (inactive) | -0.297 (inactive) | -0.449 (inactive)
Cc1ccc(F)cc1S(=O)(=O)N[C@@H]1CCN(C(=O)c2ccc(OC(C)C)cc2)C1 | 0.157 | -2.17 (inactive) | 0.554 (inactive) | -0.431 (inactive) | -0.165 (inactive) | -0.455 (inactive) | 1.16 (inactive) | 0.427 (inactive) | 0.339 | 0.0336 | 0.615 (inactive) | 0.805 | -1.21 | -5.21 (inactive) | 0.0079 (inactive) | -0.303 (inactive)
CC(C)CN1C(=O)[C@@]2(Cc3ccccc31)c1ccccc1C(=O)N(Cc1ccccc1)[C@H]2c1ccc(CO)cc1 | -0.436 | 0.145 (inactive) | -0.765 (inactive) | -2.4 (inactive) | 0.745 (inactive) | -0.286 (inactive) | 0.109 (inactive) | -0.663 (inactive) | -0.904 | -0.25 | 2.02 (inactive) | -0.526 | -0.435 | -1.07 (inactive) | -0.0605 (inactive) | -0.197 (inactive)
COc1ccc([Si](C)(C)[C@H]2[C@H](CCO)O[C@@]3(C(=O)N(Cc4cccc(N5CCOC5=O)c4)c4ccccc43)[C@@H]2C)cc1 | -1.55 | 1.34 (inactive) | -4.67 (inactive) | -0.287 (inactive) | 2 (inactive) | 4.7 (inactive) | 0.803 (inactive) | 0.113 (inactive) | -3.21 | -0.0755 | 0.154 (inactive) | 0.687 | -2.79 | -4.21 (inactive) | -1.12 (inactive) | -0.5 (inactive)
CC(C)CNC(=O)[C@@]1(C)c2ccccc2C(=O)N(Cc2ccccc2)[C@H]1c1ccc(CO)cc1 | 0.702 | -0.11 (inactive) | -0.0059 (inactive) | -0.362 (inactive) | -0.273 (inactive) | -1.07 (inactive) | 0.165 (inactive) | -0.185 (inactive) | -0.551 | -0.395 | 1.06 (inactive) | -0.951 | 0.301 | -2.75 (inactive) | 0.105 (inactive) | -0.267 (inactive)
CN(C)CCCN1C(=O)[C@@]2(Cc3ccccc31)c1ccccc1C(=O)N(Cc1ccccc1)[C@H]2c1ccc(CO)cc1 | 1.18 | 0.225 (inactive) | 1.04 (inactive) | -6.03 (inactive) | 0.587 (inactive) | -0.549 (inactive) | 0.672 (inactive) | -0.245 (inactive) | 0.246 | -0.176 | 0.0022 (inactive) | 0.324 | -1.47 | 1.06 (inactive) | -0.384 (inactive) | -0.682 (inactive)
C[C@@]1([C@@H](NC(=O)c2cccs2)c2ccc(-c3ccccc3)cc2)C[C@H]1C1CCCCC1 | 0.133 | 0.774 (inactive) | -0.0911 (inactive) | -3.3 (inactive) | 2.3 (inactive) | 0.548 (inactive) | 0.0767 (inactive) | -0.483 (inactive) | 0.689 | 0.246 | -0.592 (inactive) | -0.0139 | -0.972 | -0.431 (inactive) | 0.193 (inactive) | -0.421 (inactive)
COc1cc(C(O)C2C=CC3C(=O)NC(=O)C3N2Nc2ccc(Cl)cc2Cl)cc(OC)c1OC (stereo not drawn) | -0.925 | -12.7 (active) | -0.679 (inactive) | 0.0871 (inactive) | 0.683 (inactive) | 0.1 (inactive) | -0.305 (inactive) | -0.425 (inactive) | -0.933 | 0.0454 | 0.587 (inactive) | 0.619 | -0.395 | -6.07 (inactive) | 0.136 (inactive) | 0.148 (inactive)
OCc1ccc(-c2cc[n+](Cc3cccc(OC(F)(F)F)c3)cc2)cc1 | -0.0785 | -0.615 (inactive) | -0.297 (inactive) | -5.09 (inactive) | 0.282 (inactive) | -0.327 (inactive) | 0.188 (inactive) | 0.147 (inactive) | -0.784 | 0.222 | 1.18 (inactive) | 0.596 | -1.63 | -6.13 (inactive) | 0.258 (inactive) | 0.666 (inactive)
CC(C)(C)N1CC=CC23O[C@@H]4C=CCCOC(=O)C4[C@H]2C(=O)N(CCCO)[C@@H]3C1=O (stereo partly drawn) | -0.884 | -0.434 (inactive) | -1.12 (inactive) | -3.53 (inactive) | -0.193 (inactive) | 0.605 (inactive) | -1.23 (inactive) | -1.27 (inactive) | -1.15 | -0.263 | -0.508 (inactive) | -1.18 | -1.75 | -5.86 (inactive) | -0.0977 (inactive) | -0.102 (inactive)
CC(C)(C)OC(=O)CC[C@]1(C(=O)O)COC(c2ccc(OCCCO)cc2)=N1 | 0.265 | 0.167 (inactive) | -0.249 (inactive) | -0.055 (inactive) | -0.596 (inactive) | 0.433 (inactive) | -0.341 (inactive) | -0.447 (inactive) | -0.0624 | -0.118 | 3.69 (inactive) | 0.532 | 1.22 | -1.32 (inactive) | -0.325 (inactive) | -0.122 (inactive)
CC(C)NC(=O)[C@@H]1c2ccccc2C(=O)N(Cc2cc(C(F)(F)F)cc(C(F)(F)F)c2)[C@H]1c1ccc(CO)cc1 | 0.447 | -0.168 (inactive) | -0.0526 (inactive) | 0.357 (inactive) | 0.733 (inactive) | 0.0633 (inactive) | 1.17 (inactive) | 0.393 (inactive) | 0.25 | -0.0141 | 1.14 (inactive) | 0.55 | -0.337 | -3.9 (inactive) | 0.349 (inactive) | 0.622 (inactive)
COc1ccc(C#Cc2ccc3c(c2)[C@]2(C(=O)N3)[C@H](C(N)=O)[C@H]3C(=O)O[C@H](c4ccccc4)[C@H](c4ccccc4)N3[C@@H]2c2ccc(O)cc2)cc1 | -0.295 | -0.299 (inactive) | -4.88 (inactive) | 0.817 (inactive) | 1.41 (inactive) | 1.68 (inactive) | 0.666 (inactive) | 0.714 (inactive) | -6.43 | 0.0031 | 1.13 (inactive) | 0.712 | 0.0021 | -0.559 (inactive) | -0.607 (inactive) | -0.861 (inactive)
COCC(=C=CC[C@@H](O)c1ccccc1OCCO)C[C@@H](O)COCc1ccccc1 | 0.905 | -0.413 (inactive) | 1.26 (inactive) | -1.47 (inactive) | 0.191 (inactive) | -2.04 (inactive) | 2.4 (inactive) | 1.6 (inactive) | 0.935 | 0.145 | -0.581 (inactive) | 0.262 | -2.84 | -4.38 (inactive) | -1.14 (inactive) | -0.978 (inactive)
COC(=O)[C@@]1(Cc2ccc(F)cc2)[C@@H]2[C@@H](CC(=O)[C@H]2CC(=O)C(=O)N2CCCC2)CN1C(=O)c1ccccc1 | -0.572 | 0.508 (inactive) | -1.78 (inactive) | -0.238 (inactive) | 1.03 (inactive) | 0.23 (inactive) | -1.25 (inactive) | -0.212 (inactive) | -3.35 | -0.0553 | 0.112 (inactive) | 0.663 | -1.44 | -2.66 (inactive) | 0.853 (inactive) | 1.01 (inactive)
C[N+](C)(C)CCCCCCNC(=O)[C@@H]1C[C@@H]2C(=O)NCC(=O)N2[C@@H]1c1ccc(O)cc1 | 0.811 | 0.0566 (inactive) | 0.562 (inactive) | -1.45 (inactive) | -0.447 (inactive) | 0.311 (inactive) | 0.182 (inactive) | 0.128 (inactive) | 0.203 | -0.128 | 0.842 (inactive) | 0.87 | 0.627 | -1.98 (inactive) | 1.34 (inactive) | 0.992 (inactive)
NC(=O)[C@@H]1[C@H]2C(=O)O[C@H](c3ccccc3)[C@H](c3ccccc3)N2[C@H](c2ccccc2OCCO)[C@@]12C(=O)Nc1ccc(C#CCCO)cc12 | 1.06 | -1.45 (inactive) | -0.476 (inactive) | -0.58 (inactive) | -0.104 (inactive) | 0.895 (inactive) | 0.386 (inactive) | -0.318 (inactive) | -1.29 | -0.0048 | 0.585 (inactive) | 0.588 | 0.291 | -5.7 (inactive) | -0.266 (inactive) | -0.161 (inactive)
COC(=O)C(CC#Cc1ccc2c(c1)[C@]1(C(=O)N2)[C@H](c2ccc(OCCO)cc2)N2[C@H](c3ccccc3)[C@H](c3ccccc3)OC(=O)[C@H]2[C@@H]1C(=O)O)C(=O)OC | 0.669 | 0.156 (inactive) | 1.09 (inactive) | -16.3 (active) | 2.28 (inactive) | 1.48 (inactive) | 1.29 (inactive) | 1.33 (inactive) | 0.749 | -0.194 | 0.817 (inactive) | 0.862 | 0.663 | -5.67 (inactive) | 0.0445 (inactive) | 0.436 (inactive)
